# Reference: the supplement of paper PMC7184167
# Where a name gives a salt, the structure may show the parent alone.
# System: replication-induced senescent mouse newborn dermal fibroblasts (NBF)
# Assay: relative cell viability of senescent cells (fraction); higher = less killing of senescent cells
# Conditions: 1 µM; 3 days
# Method: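 Replication-induced senescent newborn mouse skin fibroblasts (NBFs) in 24-well plates were treated with a Selleck FDA-approved drug library at 1 µM for 3 days.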
row,SMILES,relative cell viability
1,COc1ccccc1OCC(O)COC(N)=O (stereo not drawn) [Methocarbamol],1.03
2,CCOC(=O)c1ccc(C#Cc2ccc3c(c2)C(C)(C)CCS3)nc1 [Tazarotene],1.23
3,C[C@]12CC[C@@H]3c4ccc(O)cc4C[C@@H](CCCCCCCCC[S+]([O-])CCCC(F)(F)C(F)(F)F)[C@H]3[C@@H]1CC[C@@H]2O (stereo partly drawn) [Fulvestrant],0.971
4,Clc1ccc(Nc2nnc(Cc3ccncc3)c3ccccc23)cc1 [Vatalanib (PTK787) 2HCl],0.741
5,CC(C)(C#N)c1cc(Cn2cncn2)cc(C(C)(C)C#N)c1 [Anastrozole],0.993
6,C[C@H](N[C@@H](CCc1ccccc1)C(=O)O)C(=O)N1CCC[C@H]1C(=O)O [Enalaprilat Dihydrate],0.862
7,O=S(=O)(O)CCSSCCS(=O)(=O)O [Dimesna],0.736
8,CC(C(=O)O)c1cccc(C(=O)c2ccccc2)c1 (stereo not drawn) [Ketoprofen],0.757
9,NS(=O)(=O)c1cc2c(cc1Cl)NC(C(Cl)Cl)NS2(=O)=O (stereo not drawn) [Trichlormethiazide],0.981
10,CO[C@H]1C[C@@H]2CC[C@@H](C)[C@@](O)(O2)C(=O)C(=O)N2CCCC[C@H]2C(=O)O[C@H]([C@H](C)C[C@@H]2CC[C@@H](OC(=O)C(C)(CO)CO)[C@H](OC)C2)CC(=O)[C@H](C)/C=C(\C)[C@@H](O)[C@@H](OC)C(=O)[C@H](C)C[C@H](C)/C=C/C=C/C=C/1C,0.603
11,Cc1ccnc2c1NC(=O)c1cccnc1N2C1CC1 [Nevirapine],1.02
12,CC(=O)N[C@@H](CS)C(=O)O [Acetylcysteine],0.834
13,C[C@H]1C[C@H]2[C@@H]3CCC4=CC(=O)C=C[C@]4(C)[C@@]3(F)[C@@H](O)C[C@]2(C)[C@@]1(O)C(=O)CO [Betamethasone],0.229
14,CCc1c2c(nc3ccc(OC(=O)N4CCC(N5CCCCC5)CC4)cc13)-c1cc3c(c(=O)n1C2)COC(=O)[C@]3(O)CC [Irinotecan],0.893
15,CC(C)[C@H](O)C(=O)N[C@@H](C)C(=O)N[C@@H]1C(=O)N(C)CCc2ccccc21,0.981
16,CNS(=O)(=O)CCc1ccc2[nH]cc(C3CCN(C)CC3)c2c1 [Naratriptan HCl],1.14
17,Cc1ccc(C)c(OCCCC(C)(C)C(=O)O)c1 [Gemfibrozil],1.02
18,CN1CC(=O)N2[C@H](c3ccc4c(c3)OCO4)c3[nH]c4ccccc4c3C[C@@H]2C1=O [Tadalafil],0.318
19,CN1CCC[C@@H]1CCO[C@](C)(c1ccccc1)c1ccc(Cl)cc1 [Clemastine Fumarate],1.07
20,c1ccc(-c2ccc(C(c3ccccc3)n3ccnc3)cc2)cc1 (stereo not drawn) [Bifonazole],0.877
21,C#CCC(Cc1cnc2nc(N)nc(N)c2n1)c1ccc(C(=O)N[C@@H](CCC(=O)O)C(=O)O)cc1 (stereo partly drawn) [Pralatrexate],0.863
22,Nc1ccn([C@H]2CC[C@@H](CO)O2)c(=O)n1 [Zalcitabine],0.129
23,C[C@H](NCc1ccc(OCc2cccc(F)c2)cc1)C(N)=O [Safinamide Mesylate],0.955
24,Cc1ccc(NC(=O)c2ccc(CN3CCN(C)CC3)cc2)cc1Nc1nccc(-c2cccnc2)n1 [Imatinib Mesylate (STI571)],0.939
25,O=C(c1cc(Cc2n[nH]c(=O)c3ccccc23)ccc1F)N1CCN(C(=O)C2CC2)CC1,1.09
26,CC(C)(C)c1cc(C(C)(C)C)c(NC(=O)c2c[nH]c3ccccc3c2=O)cc1O [Ivacaftor (VX-770)],0.533
27,CN1CCC(=C2c3ccccc3CCc3sccc32)CC1 [Pizotifen Malate],0.0212
28,COc1cc(Nc2ncc3c(n2)-c2ccc(Cl)cc2C(c2c(F)cccc2OC)=NC3)ccc1C(=O)O [Alisertib (MLN8237)],0.0819
